Experimental data from the supplement of paper PMC11417369.
± gives the standard deviation of the averaged measurements. Over roughly 25,000 sequences, “ln(normalized median fluorescence intensity)” has its median near 7.9; the highest 2% begin near 11. Many of the other results were omitted from the sample, so the highest values are more common in it than they were.

system: PfAP2-I AP2 domain 3 (GST-tagged); test: gcPBM binding intensity (ln(normalized median fluorescence intensity)); higher = stronger DNA binding
Procedure, shortened: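 Binding intensity is the highest Masliner-normalised natural-log median intensity over replicate spots in either probe orientation. To obtain it, GST-tagged P. falciparum DNA-binding domains made in E. coli were incubated for 1 h on an Agilent 4 × 180k array of primer-extended double-stranded 36-bp intergenic genomic probes plus negative controls. Detection used Alexa488 anti-GST antibody with scanning at 488 nm.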

Sequence | gcPBM binding intensity (ln)
ATATATTTATTTTGTGCACACAACGCAAACCTTTTA [CACACA_site3508] | 10.98 ± 0.092
AATCATAAACATTATGCACACAAAAATAAAAAAAAA [CACACA_site8289] | 9.81 ± 0.11
AAAGATATAAATTACTGTACTAATGAAATTGGTAAA [XGTACX_site3582] | 7.67 ± 0.28
ACACATATGACAAATAGTACATAAATATATAAATAT [XGTACX_site7141] | 7.79 ± 0.28
TTTTTCTTTTTTTGTTGTACATTTTGTAATATTTAC [XGTACX_site4102] | 7.9 ± 0.59
AAAAAAAATTATGAAGTGCATTAGTGAATTTGATTG | 10.9 ± 0.3
AGTATAAGCATTATTGTGCACATAATTATAATTTTT | 10.6 ± 0.53
TTCAAAAGATATATCGTGCACATATATATGATGAAA | 11.155 ± 0.007
ATACGTATATAATATACATGCATATATAGCACATAC [TGCATGCA_site376] | 9.11 ± 0.66
ATAAATTCATACATTTGTACACAAAAAAAAAAAAAA [XGTACX_site2435] | 8.12 ± 0.57
AAAAAGGTTAAGGTAGTGCATAATAAAGAATATTAA | 11 ± 0.45
AAGAAAAGCATAGATGCACACATATATATATATATA [CACACA_site8675] | 9.485 ± 0.078
CCGTACAATTTTGTCACACATAAAATACTTATGTAT [CACACA_site4871] | 7.66 ± 0.51
TCCATATGCAAACTGGTGCACAAGTAGCTTTTATAT | 11.15 ± 0.028
ATTAAAACACAATATTCACACATGTATATTATATAT [CACACA_site5191] | 7.72 ± 0.51
TATACTTTATATATTTTGTATATATATTTTTTTTAT [TGCATGCA_negctrl_site530] | 7.5 ± 0.28
TTATTTATTTATATAGTGCAATAAACACATAAATAG | 10.8 ± 0.47
TTGTTTTGGATTATCACACATATAATATATACTCAT [CACACA_site4780] | 7.82 ± 0.68
ATTTTTTAAAATATTTGTACATATATAATGCATATA [XGTACX_site7026] | 8.17 ± 0.17
TTAAAATAGATATTAGTGCAAAAAAAAAAAAATAAA | 10.7 ± 0.23
TATCAAAATAAATGCACACAAATTGCACATATCTAT [CACACA_site1097] | 10.3 ± 0.11
AAAAAAAAAAAAAAGGTGCAAATAAATTAACCTTAT | 11.4 ± 0.44
AAATAGTTGTTAAAGGTGCACAATATGGATATAAGA | 11.5 ± 0.38

Sequence | gcPBM binding intensity (ln)
TATTCGTGCAATAGTAGTACACTTATAAATTATTCT [XGTACX_site4899] | 10.7 ± 0.61
AAATTATTATCGTTAATATGTATATATGTGCCAAGT [TGCATGCA_negctrl_site557] | 8.06 ± 0.44
CTTTGTAGTATATTAACACACAACTGTTTATAATAT [CACACA_site6038] | 7.77 ± 0.54
AAATTTATATAATATTGTACATTAAAAATTATATAT [XGTACX_site8009] | 7.73 ± 0.3
ATTAATAAAAAATTTTAAAAAATAAATAAAATAAAA [TGCATGCA_negctrl_site113] | 7.58 ± 0.42
ATCAAAAATATAAAAAATATAAACAATTTATTATCA [CACACA_negctrl_site768] | 7.32 ± 0.47
TTCTTATTTGTACTAGTGCAATAGAAAATAAATAAA [GTGCAC_site9731] | 10.9 ± 0.49
GAACTTTACAACCCAACACACAAAAAAGAAAAGAAA [CACACA_site1717] | 7.87 ± 0.46
TATATAATAAGAAAATATGTGCGTAGTTCAGCAAAA [XGTACX_negctrl_site304] | 8.26 ± 0.74
AATAATAATATATGTAGTACACATTTCCATTATGTT [XGTACX_site3708] | 7.75 ± 0.27
TAAAAAAAAAAGTATACACACTTCTTAATGTCAACA [CACACA_site4818] | 7.36 ± 0.46
TGATTCAATTTATGCACACTAAAAATTAATTATATT [CACACA_site271] | 9.65 ± 0.23
AGATATAATAAATATACACACATATATATATATATA [CACACA_site962] | 9.2 ± 0.76
TTCTTGTTCCTGAAAGTGCATATAACAAAAATAACA [GTGCAC_site9635] | 9.99 ± 0.3
TAATATTTTAATTGTGTGCACATTAATATTATAAAA | 10.1 ± 0.16
ATAAAATAAAACAACACACACGAATGTATAAATATA [CACACA_site4643] | 7.66 ± 0.66
TATAAATTTATAAATAGTACATATATTTATATATAT [XGTACX_site6433] | 8.12 ± 0.64
TCATATATATTATACACACACATATATAAATATATA [CACACA_site967] | 7.87 ± 0.54
GGTTTGAATTTTTAAGTGCATATAACATAAATGAAA | 9.86 ± 0.23
TCAACACACGTGGAATGTACTTTAGTATAAGAATTC [XGTACX_site7842] | 7.74 ± 0.64
AGATATTTATTGAGTGCATGTTATAAAGGGAAAAAA [TGCATGCA_site88] | 9.04 ± 0.17
CATTTATATAAAGAATGTACACACAGAAATGCACAC [XGTACX_site4718] | 10.2 ± 0.2
TTGTTATGTTTTATTTGTACGTAGGTTTCTATCAAA [XGTACX_site7636] | 8.12 ± 0.35
